Assay results taken from ChEMBL document CHEMBL1961873, “Compounds: GSK PKIS; Assays: Nanosyn kinase panel” (2012).

Assays:
[1] = molecular target: Tyrosine-protein kinase CSK (Homo sapiens) (UniProt P41240); settings: at 1 µM;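 also: each value is an averaged inhibition reading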
[2] = molecular target: T1, Discoidin domain-containing receptor 2 (Homo sapiens) (UniProt Q16832); settings: at 0.1 µM
T1 sequence (whole entry): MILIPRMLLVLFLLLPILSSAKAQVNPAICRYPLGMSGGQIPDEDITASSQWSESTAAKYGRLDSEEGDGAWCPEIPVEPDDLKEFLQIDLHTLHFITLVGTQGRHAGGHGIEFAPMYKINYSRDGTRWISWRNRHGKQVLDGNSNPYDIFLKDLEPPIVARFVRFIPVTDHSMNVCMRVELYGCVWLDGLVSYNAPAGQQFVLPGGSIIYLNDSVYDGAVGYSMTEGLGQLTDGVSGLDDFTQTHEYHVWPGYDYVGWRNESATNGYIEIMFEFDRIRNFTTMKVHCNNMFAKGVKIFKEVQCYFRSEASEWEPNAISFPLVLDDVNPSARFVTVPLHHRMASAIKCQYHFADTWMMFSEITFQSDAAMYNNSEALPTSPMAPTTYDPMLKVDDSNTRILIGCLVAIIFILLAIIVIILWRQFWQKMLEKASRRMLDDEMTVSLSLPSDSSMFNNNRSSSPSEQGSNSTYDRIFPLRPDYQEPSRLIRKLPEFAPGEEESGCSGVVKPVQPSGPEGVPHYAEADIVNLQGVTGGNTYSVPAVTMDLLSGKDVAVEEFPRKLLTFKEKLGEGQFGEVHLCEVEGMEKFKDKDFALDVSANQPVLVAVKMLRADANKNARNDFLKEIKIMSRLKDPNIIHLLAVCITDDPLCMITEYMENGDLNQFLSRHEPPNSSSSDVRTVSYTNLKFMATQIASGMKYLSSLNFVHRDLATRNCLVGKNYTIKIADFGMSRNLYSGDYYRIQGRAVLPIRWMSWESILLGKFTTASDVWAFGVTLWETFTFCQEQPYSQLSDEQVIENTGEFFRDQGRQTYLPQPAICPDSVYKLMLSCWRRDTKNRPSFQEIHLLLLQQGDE

[3] = molecular target: T1, Discoidin domain-containing receptor 2 (Homo sapiens); settings: at 1 µM
[4] = molecular target: Epidermal growth factor receptor (Homo sapiens) (UniProt P00533); settings: at 0.1 µM
Chain of Epidermal growth factor receptor (Homo sapiens) (P00533 whole entry): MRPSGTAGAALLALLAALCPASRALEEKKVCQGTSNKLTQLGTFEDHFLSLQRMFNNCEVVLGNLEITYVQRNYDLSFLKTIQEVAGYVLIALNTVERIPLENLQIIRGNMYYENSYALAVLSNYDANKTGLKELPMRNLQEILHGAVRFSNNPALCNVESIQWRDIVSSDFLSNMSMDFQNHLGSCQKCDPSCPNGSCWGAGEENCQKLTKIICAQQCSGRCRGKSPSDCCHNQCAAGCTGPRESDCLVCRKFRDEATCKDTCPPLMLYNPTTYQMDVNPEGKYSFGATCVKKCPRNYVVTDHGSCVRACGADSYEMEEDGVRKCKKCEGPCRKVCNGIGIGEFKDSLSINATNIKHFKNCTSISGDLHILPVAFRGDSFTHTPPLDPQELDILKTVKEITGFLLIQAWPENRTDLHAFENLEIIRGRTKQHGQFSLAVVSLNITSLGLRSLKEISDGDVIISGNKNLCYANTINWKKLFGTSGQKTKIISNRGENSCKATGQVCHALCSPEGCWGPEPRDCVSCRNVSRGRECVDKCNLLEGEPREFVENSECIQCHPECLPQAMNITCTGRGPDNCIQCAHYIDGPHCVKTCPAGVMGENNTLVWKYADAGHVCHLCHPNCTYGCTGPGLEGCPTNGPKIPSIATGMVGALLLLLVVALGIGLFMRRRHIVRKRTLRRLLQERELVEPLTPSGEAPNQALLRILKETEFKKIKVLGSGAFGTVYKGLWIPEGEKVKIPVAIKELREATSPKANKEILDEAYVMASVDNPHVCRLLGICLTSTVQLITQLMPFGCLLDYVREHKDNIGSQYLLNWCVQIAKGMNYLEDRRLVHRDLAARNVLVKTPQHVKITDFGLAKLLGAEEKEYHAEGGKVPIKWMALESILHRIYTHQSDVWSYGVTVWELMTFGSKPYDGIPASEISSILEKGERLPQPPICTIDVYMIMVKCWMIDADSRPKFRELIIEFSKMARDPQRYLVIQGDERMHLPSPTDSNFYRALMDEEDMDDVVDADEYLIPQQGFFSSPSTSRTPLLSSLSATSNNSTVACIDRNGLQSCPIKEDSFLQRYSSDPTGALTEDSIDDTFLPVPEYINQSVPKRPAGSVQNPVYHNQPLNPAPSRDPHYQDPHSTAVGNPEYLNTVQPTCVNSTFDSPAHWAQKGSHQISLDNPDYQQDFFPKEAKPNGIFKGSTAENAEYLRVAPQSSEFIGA

[5] = molecular target: Epidermal growth factor receptor (Homo sapiens) (UniProt P00533); settings: at 1 µM
[6] = tested on: Epidermal growth factor receptor (Homo sapiens), P00533 [L858R]; settings: at 0.1 µM
[7] = tested on: Epidermal growth factor receptor (Homo sapiens), P00533 [L858R]; settings: at 1 µM
[8] = tested on: Epidermal growth factor receptor (Homo sapiens), P00533 [L861Q]; settings: at 0.1 µM
Chain of Epidermal growth factor receptor (Homo sapiens), P00533 [L861Q] (P00533 whole entry L861Q): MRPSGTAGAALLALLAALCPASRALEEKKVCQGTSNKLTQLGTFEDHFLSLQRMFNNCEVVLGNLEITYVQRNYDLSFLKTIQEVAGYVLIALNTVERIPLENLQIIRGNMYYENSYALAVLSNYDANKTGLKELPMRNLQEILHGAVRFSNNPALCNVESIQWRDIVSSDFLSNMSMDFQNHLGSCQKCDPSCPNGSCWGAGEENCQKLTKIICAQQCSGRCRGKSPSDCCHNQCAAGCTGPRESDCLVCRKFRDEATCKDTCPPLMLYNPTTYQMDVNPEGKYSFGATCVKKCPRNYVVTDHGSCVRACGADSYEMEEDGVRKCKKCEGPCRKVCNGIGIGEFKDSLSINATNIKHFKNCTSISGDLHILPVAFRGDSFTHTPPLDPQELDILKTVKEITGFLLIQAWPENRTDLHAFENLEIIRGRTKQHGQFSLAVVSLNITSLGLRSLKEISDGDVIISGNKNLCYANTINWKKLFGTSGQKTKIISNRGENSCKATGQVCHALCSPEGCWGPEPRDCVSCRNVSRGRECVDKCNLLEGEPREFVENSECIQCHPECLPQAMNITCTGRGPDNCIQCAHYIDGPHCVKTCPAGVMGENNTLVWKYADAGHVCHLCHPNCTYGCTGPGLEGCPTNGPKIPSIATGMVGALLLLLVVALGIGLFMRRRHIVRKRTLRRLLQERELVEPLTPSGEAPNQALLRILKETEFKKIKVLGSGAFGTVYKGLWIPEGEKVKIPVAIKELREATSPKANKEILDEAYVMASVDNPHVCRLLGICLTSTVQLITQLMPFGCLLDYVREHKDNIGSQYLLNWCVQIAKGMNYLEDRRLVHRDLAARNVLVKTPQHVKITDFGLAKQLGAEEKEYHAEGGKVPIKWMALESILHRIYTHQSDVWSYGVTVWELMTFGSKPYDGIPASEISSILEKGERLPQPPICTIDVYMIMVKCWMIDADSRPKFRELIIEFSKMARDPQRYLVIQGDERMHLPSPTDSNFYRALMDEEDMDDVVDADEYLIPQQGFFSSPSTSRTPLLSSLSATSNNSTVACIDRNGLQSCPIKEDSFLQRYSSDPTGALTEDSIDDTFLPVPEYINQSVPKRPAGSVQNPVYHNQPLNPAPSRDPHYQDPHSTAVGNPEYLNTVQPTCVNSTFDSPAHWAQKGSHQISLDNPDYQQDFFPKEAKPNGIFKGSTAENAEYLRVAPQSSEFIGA

[9] = tested on: Epidermal growth factor receptor (Homo sapiens), P00533 [L861Q]; settings: at 1 µM
[10] = tested on: Epidermal growth factor receptor (Homo sapiens), P00533 [T790M]; settings: at 0.1 µM
[11] = tested on: Epidermal growth factor receptor (Homo sapiens), P00533 [T790M]; settings: at 1 µM
[12] = tested on: Epidermal growth factor receptor (Homo sapiens), P00533 [L858R,T790M]; settings: at 0.1 µM
[13] = tested on: Epidermal growth factor receptor (Homo sapiens), P00533 [L858R,T790M]; settings: at 1 µM
[14] = molecular target: Ephrin type-A receptor 2 (Homo sapiens) (UniProt P29317); settings: at 0.1 µM
Chain of Ephrin type-A receptor 2 (Homo sapiens) (P29317 whole entry): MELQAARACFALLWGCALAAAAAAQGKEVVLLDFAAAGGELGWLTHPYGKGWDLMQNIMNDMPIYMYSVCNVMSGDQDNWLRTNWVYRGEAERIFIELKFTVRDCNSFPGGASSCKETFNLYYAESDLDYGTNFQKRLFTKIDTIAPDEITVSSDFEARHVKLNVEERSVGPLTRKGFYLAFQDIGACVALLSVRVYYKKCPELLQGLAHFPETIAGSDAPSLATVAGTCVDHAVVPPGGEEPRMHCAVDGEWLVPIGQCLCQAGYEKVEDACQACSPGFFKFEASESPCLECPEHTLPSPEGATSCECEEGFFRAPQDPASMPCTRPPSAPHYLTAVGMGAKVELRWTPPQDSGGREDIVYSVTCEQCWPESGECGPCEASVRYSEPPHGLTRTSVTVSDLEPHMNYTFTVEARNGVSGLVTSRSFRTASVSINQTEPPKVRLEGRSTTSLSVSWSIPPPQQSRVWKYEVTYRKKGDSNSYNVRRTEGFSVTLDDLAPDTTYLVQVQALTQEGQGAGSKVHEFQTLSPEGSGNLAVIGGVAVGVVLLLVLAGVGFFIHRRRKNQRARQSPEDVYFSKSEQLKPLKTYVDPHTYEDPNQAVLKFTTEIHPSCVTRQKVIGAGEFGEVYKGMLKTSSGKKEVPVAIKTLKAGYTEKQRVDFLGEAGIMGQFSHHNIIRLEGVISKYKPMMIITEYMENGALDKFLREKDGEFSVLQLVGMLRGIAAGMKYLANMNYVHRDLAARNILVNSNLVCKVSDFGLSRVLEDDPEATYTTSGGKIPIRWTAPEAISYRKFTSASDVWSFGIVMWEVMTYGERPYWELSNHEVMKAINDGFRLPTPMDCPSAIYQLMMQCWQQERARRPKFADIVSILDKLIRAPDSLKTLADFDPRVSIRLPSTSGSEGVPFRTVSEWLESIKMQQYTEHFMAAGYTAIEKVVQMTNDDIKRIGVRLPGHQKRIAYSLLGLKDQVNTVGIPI

[15] = molecular target: Ephrin type-A receptor 2 (Homo sapiens) (UniProt P29317); settings: at 1 µM
[16] = molecular target: T2, Ephrin type-A receptor 3 (Homo sapiens) (UniProt P29320); settings: at 0.1 µM
T2 sequence (whole entry): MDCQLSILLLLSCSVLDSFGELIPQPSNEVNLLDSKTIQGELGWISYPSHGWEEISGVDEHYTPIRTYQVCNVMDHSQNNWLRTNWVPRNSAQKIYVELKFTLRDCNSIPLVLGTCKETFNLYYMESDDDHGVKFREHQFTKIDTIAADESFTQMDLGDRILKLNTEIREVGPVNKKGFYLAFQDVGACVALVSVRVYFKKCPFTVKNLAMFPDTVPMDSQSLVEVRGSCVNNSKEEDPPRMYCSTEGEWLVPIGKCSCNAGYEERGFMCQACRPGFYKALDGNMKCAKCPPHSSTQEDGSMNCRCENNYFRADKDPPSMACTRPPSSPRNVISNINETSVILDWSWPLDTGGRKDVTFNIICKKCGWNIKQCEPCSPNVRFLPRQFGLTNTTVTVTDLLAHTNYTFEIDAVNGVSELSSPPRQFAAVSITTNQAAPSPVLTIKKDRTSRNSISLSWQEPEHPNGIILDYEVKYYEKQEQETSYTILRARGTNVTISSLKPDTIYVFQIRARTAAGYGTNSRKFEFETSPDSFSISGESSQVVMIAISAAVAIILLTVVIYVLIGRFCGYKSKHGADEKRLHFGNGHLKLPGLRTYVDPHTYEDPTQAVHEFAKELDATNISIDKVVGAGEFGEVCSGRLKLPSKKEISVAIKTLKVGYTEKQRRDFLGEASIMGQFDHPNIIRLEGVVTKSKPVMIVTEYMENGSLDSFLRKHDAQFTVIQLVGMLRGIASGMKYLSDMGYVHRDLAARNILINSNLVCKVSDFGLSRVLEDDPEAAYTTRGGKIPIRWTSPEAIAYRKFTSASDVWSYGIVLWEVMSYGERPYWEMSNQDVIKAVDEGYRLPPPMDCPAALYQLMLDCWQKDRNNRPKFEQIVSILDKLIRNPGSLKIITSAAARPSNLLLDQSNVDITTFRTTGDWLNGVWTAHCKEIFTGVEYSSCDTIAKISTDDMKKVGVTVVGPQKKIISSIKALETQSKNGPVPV

[17] = molecular target: T2, Ephrin type-A receptor 3 (Homo sapiens); settings: at 1 µM
[18] = molecular target: Ephrin type-A receptor 4 (Homo sapiens) (UniProt P54764); settings: at 0.1 µM
Chain of Ephrin type-A receptor 4 (Homo sapiens) (P54764 whole entry): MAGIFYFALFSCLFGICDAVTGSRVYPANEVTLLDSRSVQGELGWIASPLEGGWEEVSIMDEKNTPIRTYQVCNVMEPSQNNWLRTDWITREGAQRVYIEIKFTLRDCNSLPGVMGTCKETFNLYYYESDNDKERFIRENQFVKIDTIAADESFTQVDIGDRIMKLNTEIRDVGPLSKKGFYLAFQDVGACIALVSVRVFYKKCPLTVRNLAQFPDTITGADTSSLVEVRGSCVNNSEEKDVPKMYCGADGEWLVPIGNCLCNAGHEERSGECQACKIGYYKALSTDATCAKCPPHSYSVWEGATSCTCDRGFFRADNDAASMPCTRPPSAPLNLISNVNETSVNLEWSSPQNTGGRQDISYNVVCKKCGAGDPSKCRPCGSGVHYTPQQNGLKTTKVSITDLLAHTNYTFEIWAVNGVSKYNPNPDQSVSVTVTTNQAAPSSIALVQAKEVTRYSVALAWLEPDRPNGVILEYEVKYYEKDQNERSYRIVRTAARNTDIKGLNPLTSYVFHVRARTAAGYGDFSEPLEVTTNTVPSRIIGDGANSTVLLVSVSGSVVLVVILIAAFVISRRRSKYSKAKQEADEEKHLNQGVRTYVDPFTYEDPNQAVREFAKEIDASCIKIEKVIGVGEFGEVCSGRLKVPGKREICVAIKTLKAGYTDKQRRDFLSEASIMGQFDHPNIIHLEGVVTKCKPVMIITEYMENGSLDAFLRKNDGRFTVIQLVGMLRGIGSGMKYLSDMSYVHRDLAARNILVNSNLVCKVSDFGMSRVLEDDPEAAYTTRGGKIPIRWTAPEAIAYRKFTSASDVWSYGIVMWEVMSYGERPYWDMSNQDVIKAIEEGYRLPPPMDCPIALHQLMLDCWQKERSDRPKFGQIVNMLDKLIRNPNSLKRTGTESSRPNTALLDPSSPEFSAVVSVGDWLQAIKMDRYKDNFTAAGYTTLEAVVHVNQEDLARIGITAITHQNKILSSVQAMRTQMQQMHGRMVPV

[19] = molecular target: Ephrin type-A receptor 4 (Homo sapiens) (UniProt P54764); settings: at 1 µM
[20] = molecular target: T3, Ephrin type-B receptor 2 (Homo sapiens) (UniProt P29323); settings: at 0.1 µM;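 also: reported as mean inhibition of EPHB2, from the GSK PKIS dataset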
T3 sequence (whole entry): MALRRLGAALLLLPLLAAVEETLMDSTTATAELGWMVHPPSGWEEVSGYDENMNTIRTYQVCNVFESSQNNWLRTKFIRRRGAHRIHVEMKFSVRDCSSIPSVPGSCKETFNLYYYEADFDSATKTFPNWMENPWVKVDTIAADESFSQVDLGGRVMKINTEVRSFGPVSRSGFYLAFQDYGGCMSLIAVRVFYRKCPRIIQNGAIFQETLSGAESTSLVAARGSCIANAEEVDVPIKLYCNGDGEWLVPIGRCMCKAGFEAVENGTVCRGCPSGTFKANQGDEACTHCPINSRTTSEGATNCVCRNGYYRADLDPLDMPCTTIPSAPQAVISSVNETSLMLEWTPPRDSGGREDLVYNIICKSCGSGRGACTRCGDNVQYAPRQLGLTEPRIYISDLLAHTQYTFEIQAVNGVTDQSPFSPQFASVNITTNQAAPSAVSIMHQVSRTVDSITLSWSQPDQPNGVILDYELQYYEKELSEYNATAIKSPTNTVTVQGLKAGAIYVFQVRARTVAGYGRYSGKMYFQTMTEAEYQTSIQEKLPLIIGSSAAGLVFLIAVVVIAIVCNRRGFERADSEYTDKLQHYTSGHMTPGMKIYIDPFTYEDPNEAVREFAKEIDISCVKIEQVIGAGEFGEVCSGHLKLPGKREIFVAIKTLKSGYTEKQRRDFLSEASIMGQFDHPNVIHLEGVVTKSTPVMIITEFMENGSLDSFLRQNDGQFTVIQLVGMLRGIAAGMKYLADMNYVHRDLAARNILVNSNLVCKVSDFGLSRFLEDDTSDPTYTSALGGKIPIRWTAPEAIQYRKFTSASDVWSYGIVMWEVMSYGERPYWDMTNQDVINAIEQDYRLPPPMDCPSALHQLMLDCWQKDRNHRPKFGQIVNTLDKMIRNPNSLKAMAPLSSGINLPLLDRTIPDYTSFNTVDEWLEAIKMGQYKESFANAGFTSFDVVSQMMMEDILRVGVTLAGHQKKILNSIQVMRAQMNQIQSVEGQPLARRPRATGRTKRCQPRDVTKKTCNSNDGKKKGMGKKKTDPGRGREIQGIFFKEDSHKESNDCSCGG

Chain of Tyrosine-protein kinase CSK (Homo sapiens) (P41240 2-450 limits assumed): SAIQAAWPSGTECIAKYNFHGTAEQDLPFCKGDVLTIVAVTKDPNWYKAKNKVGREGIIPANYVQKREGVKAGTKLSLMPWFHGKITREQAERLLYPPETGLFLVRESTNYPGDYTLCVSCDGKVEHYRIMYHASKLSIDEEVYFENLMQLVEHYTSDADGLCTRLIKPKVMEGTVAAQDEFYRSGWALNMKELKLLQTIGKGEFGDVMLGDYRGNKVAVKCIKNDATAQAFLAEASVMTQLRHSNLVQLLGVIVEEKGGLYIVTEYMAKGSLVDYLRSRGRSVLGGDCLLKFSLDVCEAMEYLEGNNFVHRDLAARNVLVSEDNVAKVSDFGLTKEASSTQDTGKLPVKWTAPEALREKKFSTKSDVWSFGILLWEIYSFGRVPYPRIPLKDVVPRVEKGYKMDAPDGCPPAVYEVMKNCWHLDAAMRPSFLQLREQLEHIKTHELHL

Row | Compound | inhibition [1] [%] | inhibition [2] [%] | inhibition [3] [%] | inhibition [4] [%] | inhibition [5] [%] | inhibition [6] [%] | inhibition [7] [%] | inhibition [8] [%] | inhibition [9] [%] | inhibition [10] [%] | inhibition [11] [%] | inhibition [12] [%] | inhibition [13] [%] | inhibition [14] [%] | inhibition [15] [%] | inhibition [16] [%] | inhibition [17] [%] | inhibition [18] [%] | inhibition [19] [%] | inhibition [20] [%]
1 | CCN(CC)S(=O)(=O)c1ccc(OC)c(Nc2ncc(-c3ccccc3)o2)c1 | 5.35 | 7.09 | 17.5 | 3.51 | 3.96 | 4.33 | 11.6 | 3.42 | 2.22 | 1.36 | 2.04 | 0.39 | -0.47 | 4.36 | 2.14 | 2.4 | 2.35 | 9.54 | 13.8 | 5.55
2 | COc1cc2c(cc1Nc1nc(Nc3ccsc3C(N)=O)c3cc[nH]c3n1)N(C(=O)CN(C)C)CCC2(C)C | 0.65 | 4.88 | 1.72 | 1.56 | 9.19 | 5.69 | 33.1 | 1.86 | 14.5 | 26.6 | 70.8 | 51.9 | 84.7 | 1.53 | 0.81 | 4.65 | 4.34 | 7.86 | 6.49 | 6.01
3 | COc1ccc(CNC(=O)c2ccc(-c3cc(-c4nnc(C)o4)ccc3C)cc2)cc1 | 6.32 | 4.36 | 4.67 | 2.84 | 4.15 | 0.12 | 8.38 | 1.79 | 7.03 | 1.31 | 5.47 | 3.26 | 3.61 | 2.44 | 2.41 | 1.41 | 4.21 | 5.67 | 15.7 | 7.58
4 | COc1ccc(-c2cc(-c3c[nH]nc3-c3ccccn3)ccn2)cc1 | 10.3 | 2.09 | 3.66 | 1.65 | 6.06 | 1.51 | 8.95 | 4.61 | 4.33 | 2.05 | 4.53 | 2.1 | 4.71 | 2.38 | 1.07 | 4.5 | 7.51 | 8.66 | 14.1 | 7.99
5 | COC(=O)c1sc(-n2cnc3cc(OC)c(OC)cc32)cc1OCc1ccccc1C(F)(F)F | 0.42 | 2.46 | 2.44 | -0.33 | 2.22 | 1.6 | 6.95 | 3.31 | 0.15 | 1.36 | -0.3 | -1.64 | 1.53 | 2.23 | 3.86 | 4.53 | 3.54 | 9.09 | 4.17 | 6.43
6 | NS(=O)(=O)c1ccc(N/N=C2\C(=O)Nc3ccc4ncccc4c32)cc1 | 9.03 | 0.92 | 6.09 | 0.87 | 6.7 | 1.35 | 2.75 | 1.5 | -1.33 | 1.15 | -0.36 | 1.77 | 5.28 | 1.99 | 9.56 | 5.42 | 12.4 | 8.83 | 31 | 8.06
7 | Cc1cccc2c1NC(=O)/C2=N\Nc1ccc(S(N)(=O)=O)cc1 | 4.79 | 1.44 | 1.81 | 5.97 | 9.39 | 3.74 | 5.52 | 1.86 | 0.73 | -0.7 | 0.35 | 3.72 | 1.46 | 2.85 | 3.42 | 4.1 | 3.43 | 6.06 | 7.18 | 7.03
8 | COc1cc(N2CCN(C(C)C)CC2)ccc1Nc1nc(Nc2ccc(F)cc2C(N)=O)c2cc[nH]c2n1 | 0.44 | 0.99 | 0.35 | 5.2 | – | 1.78 | 39.2 | 3.8 | 23.1 | 26.4 | 79.5 | 56.5 | 90.4 | 0.87 | -0.92 | 1.78 | 1.28 | 4.96 | 6.43 | 4.59
9 | CCN1CCC(CC(=O)Nc2n[nH]c3nnc(-c4cccc(F)c4F)cc23)CC1 | 4.47 | 1.59 | 1.68 | -0.65 | 2.31 | -0.92 | 3.4 | 0.65 | -0.91 | -0.06 | 3.4 | 1.92 | 1.26 | 0.75 | 1.02 | 3.31 | 2.84 | 5.3 | 7.67 | -4.82
10 | [O-][S+]1CCN(Cc2ccc(-c3ccc4ncnc(Nc5ccc(OCc6cccc(F)c6)c(Cl)c5)c4c3)o2)CC1 | 5.15 | 2.52 | 2.37 | 81.3 | 83.5 | 88.1 | 99.1 | 77.5 | 95.7 | 7.36 | 22 | 1.22 | 5.52 | 1.19 | 0.52 | 5.19 | 2.42 | 7.3 | 11.6 | 9.52
11 | COc1ccc2c(-c3ccnc(Nc4cccc(OC(F)(F)F)c4)n3)cnn2n1 | 12.2 | 1.53 | 3.16 | 1.3 | 2.97 | 4.17 | 5.43 | 2.8 | 4.76 | 2.35 | 3.37 | 2.65 | 2.88 | 1.21 | 2.29 | 6.89 | 7.93 | 11.3 | 24.1 | 5.72
12 | c1ccc(-c2nc3n(c2-c2ccc4c(c2)OCO4)CCC3)nc1 | 1.76 | 0.99 | 0.78 | 1.53 | 0.21 | 0.88 | -1.2 | 0.86 | 1.07 | 0.12 | 0.6 | 1.92 | 1.45 | -2.56 | -2.85 | -0.11 | 1.96 | 4.05 | 2.75 | 1.03
13 | COc1cccc(-c2c[nH]c3c(N/N=C/c4ccncc4)ncnc23)c1 | 17.3 | 3.82 | 14.8 | 7.02 | 41.9 | 30.4 | 82.3 | 8.35 | 45.4 | 1.02 | 2.55 | 2.51 | 22.9 | 3.62 | 14.6 | 3.44 | 6.01 | 8.17 | 30.5 | 10.3
